Of roughly 7,900 targets only a part is listed; those with a hit were picked by preference. About 0.6% of all pairs of compound and target were hits.
Columns and labels:
Assay in all cases: log2 fold change, soluble protein after heating vs DMSO (PISA); higher = thermal stabilisation; K562 cells, 10 uM, 30 min; active = over 0.2 and 3.5 SD of the protein, either way, in both replicates (recomputed)
[1] = compound: CS(=O)(=O)c1ccc(-c2cnc(N)c(C(=O)Nc3ccccc3)n2)cc1
In short: (§1)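 Soluble protein was defined as the supernatant after 21,000xg for 90 min. It came from K562 cells at 2×10^6 cells/mL given 10 μM compound for 30 min, heated in aliquots for 3 min across 48°C-58°C, pooled, and extracted in PBS with 0.5% NP-40 at 4°C, and was quantified by TMTpro 16plex LC-MS/MS with equalised channel sums. Thermal stability against control samples, from duplicates, is reported as log2 fold change.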

crizotinib = compound: C[C@@H](Oc1cc(-c2cnn(C3CCNCC3)c2)cnc1N)c1c(Cl)ccc(F)c1Cl [crizotinib]
In short: as §1

[2] = compound: C[C@@H]1COCCN1C2=NC(=NC(=C2)C3(CC3)S(=O)(=O)C)C4=C5C=CNC5=CC=C4
In short: as §1

[3] = compound: C[C@H](C1=CC=C(C=C1)C(=O)NC2=C3C=CNC3=NC=C2)N
In short: as §1

duvelisib = compound: C[C@H](Nc1ncnc2nc[nH]c12)c1cc2cccc(Cl)c2c(=O)n1-c1ccccc1 [duvelisib]
In short: as §1

tozasertib = compound: Cc1cc(Nc2cc(N3CCN(C)CC3)nc(Sc3ccc(NC(=O)C4CC4)cc3)n2)n[nH]1 [tozasertib]
In short: as §1

[4] = compound: Cc1cc(SCc2sc(-c3ccc(C(F)(F)F)cc3)nc2C)ccc1OCC(=O)O
In short: as §1

doramapimod = compound: Cc1ccc(-n2nc(C(C)(C)C)cc2NC(=O)Nc2ccc(OCCN3CCOCC3)c3ccccc23)cc1 [doramapimod]
In short: as §1

ispinesib = compound: Cc1ccc(C(=O)N(CCCN)[C@@H](c2nc3cc(Cl)ccc3c(=O)n2Cc2ccccc2)C(C)C)cc1 [ispinesib]
In short: as §1

bafetinib = compound: Cc1ccc(NC(=O)c2ccc(CN3CC[C@H](N(C)C)C3)c(C(F)(F)F)c2)cc1Nc1nccc(-c2cncnc2)n1 [bafetinib]
In short: as §1

nilotinib = compound: Cc1cn(-c2cc(NC(=O)c3ccc(C)c(Nc4nccc(-c5cccnc5)n4)c3)cc(C(F)(F)F)c2)cn1 [nilotinib]
In short: as §1

[5] = compound: Cc1nc(Nc2n[nH]c3c2CN(C(=O)N[C@H](CN(C)C)c2ccccc2)C3(C)C)c2sccc2n1
In short: as §1

dasatinib = compound: Cc1nc(Nc2ncc(C(=O)Nc3c(C)cccc3Cl)s2)cc(N2CCN(CCO)CC2)n1 [dasatinib]
In short: as §1

[6] = compound: Cc1ncc(-c2ccnc(Nc3ccc(S(C)(=O)=O)cc3)n2)n1C(C)C
In short: as §1

[7] = compound: Cn1cc(-c2ccc3c(c2)CCN3C(=O)Cc2cccc(C(F)(F)F)c2)c2c(N)ncnc21
In short: as §1

[8] = compound: Cn1cc(-c2ccc3nnc(C(F)(F)c4ccc5ncccc5c4)n3n2)cn1
In short: as §1

tipifarnib = compound: Cn1cncc1[C@@](N)(c1ccc(Cl)cc1)c1ccc2c(c1)c(-c1cccc(Cl)c1)cc(=O)n2C [tipifarnib]
In short: as §1

mubritinib = compound: FC(F)(F)c1ccc(/C=C/c2nc(COc3ccc(CCCCn4ccnn4)cc3)co2)cc1 [mubritinib]
In short: as §1

gandotinib = compound: Cc1cc(Nc2cc(CN3CCOCC3)c3nc(C)c(Cc4ccc(Cl)cc4F)n3n2)n[nH]1 [gandotinib]
In short: as §1

[9] = compound: Cc1cccc(CC(=O)N2CCc3c2ccc(-c2cn(C)c4ncnc(N)c24)c3F)n1
In short: as §1

Measured: log2 fold change

SLC35A1 (UniProt P78382)
Sequence of UniProt P78382 (P78382 whole entry, looked up): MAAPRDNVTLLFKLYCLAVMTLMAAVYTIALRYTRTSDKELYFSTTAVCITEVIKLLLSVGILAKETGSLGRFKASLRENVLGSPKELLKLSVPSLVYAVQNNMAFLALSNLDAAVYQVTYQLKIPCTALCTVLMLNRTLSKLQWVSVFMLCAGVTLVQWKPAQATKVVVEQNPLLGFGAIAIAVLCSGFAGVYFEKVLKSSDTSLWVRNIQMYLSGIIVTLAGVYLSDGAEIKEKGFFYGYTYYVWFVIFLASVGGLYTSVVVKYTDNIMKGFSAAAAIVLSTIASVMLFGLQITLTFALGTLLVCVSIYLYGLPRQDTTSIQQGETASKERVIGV
inactive: [1] -0.017 | crizotinib 0.056 | [2] 0.044 | [3] -0.196 | duvelisib -0.005 | tozasertib -0.036 | [4] 0.074 | doramapimod -0.039 | ispinesib 0.04 | bafetinib 0.005 | nilotinib -0.009 | [5] -0.055 | dasatinib 0.036 | [6] -0.02 | [7] 0.03 | [8] 0.067 | tipifarnib -0.022 | mubritinib 0.049

SLC35B1 isoform 2 (UniProt P78383)
Sequence of UniProt P78383 (P78383 whole entry, looked up): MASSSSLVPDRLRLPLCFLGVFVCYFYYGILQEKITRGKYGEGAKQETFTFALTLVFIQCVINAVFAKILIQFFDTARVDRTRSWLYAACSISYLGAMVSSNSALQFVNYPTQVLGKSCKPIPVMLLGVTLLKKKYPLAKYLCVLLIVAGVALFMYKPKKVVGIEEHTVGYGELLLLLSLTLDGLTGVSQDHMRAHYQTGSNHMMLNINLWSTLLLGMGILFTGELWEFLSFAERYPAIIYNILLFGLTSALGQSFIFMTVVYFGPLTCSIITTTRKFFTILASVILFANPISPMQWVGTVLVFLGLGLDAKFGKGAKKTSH
active: [3] -0.535
inactive: [1] 0.049 | crizotinib -0.053 | [2] -0.042 | duvelisib 0.171 | tozasertib 0.075 | [4] 0 | doramapimod -0.061 | ispinesib -0.043 | bafetinib -0.018 | nilotinib -0.065 | [5] 0.052 | dasatinib 0.142 | [6] -0.097 | [7] -0.13 | [8] -0.172 | mubritinib 0.016

SNX2 isoform 2 (UniProt O60749)
Sequence of UniProt O60749 (O60749 whole entry, looked up): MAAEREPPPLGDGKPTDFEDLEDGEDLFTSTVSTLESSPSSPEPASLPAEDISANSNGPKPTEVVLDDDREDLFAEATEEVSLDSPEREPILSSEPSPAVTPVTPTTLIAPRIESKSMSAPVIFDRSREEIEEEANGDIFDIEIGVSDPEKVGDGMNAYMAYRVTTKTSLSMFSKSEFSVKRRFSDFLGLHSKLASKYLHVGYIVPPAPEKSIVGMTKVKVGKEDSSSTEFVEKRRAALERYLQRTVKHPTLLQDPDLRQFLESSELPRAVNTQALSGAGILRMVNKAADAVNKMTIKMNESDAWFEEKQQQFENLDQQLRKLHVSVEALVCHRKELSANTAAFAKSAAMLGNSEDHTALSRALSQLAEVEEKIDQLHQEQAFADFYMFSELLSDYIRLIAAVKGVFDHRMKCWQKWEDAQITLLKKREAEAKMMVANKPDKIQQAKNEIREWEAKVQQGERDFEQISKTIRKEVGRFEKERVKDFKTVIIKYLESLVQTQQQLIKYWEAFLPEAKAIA
inactive: [1] 0.135 | crizotinib -0.145 | [2] 0.071 | [3] 0.108 | duvelisib 0.015 | [4] -0.029 | doramapimod 0.17 | bafetinib -0.163 | dasatinib -0.097 | [7] 0.16 | tipifarnib -0.155

STK38L (UniProt Q9Y2H1)
inactive: [1] 0.028 | crizotinib 0.065 | [2] 0.069 | [3] -0.055 | duvelisib -0.04 | gandotinib -0.105 | tozasertib 0.003 | [4] 0.116 | doramapimod -0.022 | ispinesib -0.093 | bafetinib -0.02 | [9] -0.065 | nilotinib -0.032 | [5] -0.238 | dasatinib -0.012 | [6] -0.03 | [7] -0.122 | [8] -0.582 | mubritinib 0.081

SLC25A39 (UniProt Q9BZJ4)
inactive: [1] -0.029 | crizotinib -0.025 | [2] 0.14 | [3] -0.165 | duvelisib 0.044 | gandotinib 0.075 | tozasertib 0.269 | [4] -0.08 | doramapimod -0.079 | ispinesib -0.523 | bafetinib -0.182 | [9] -0.397 | nilotinib -0.136 | [5] -0.119 | dasatinib -0.035 | [6] 0.035 | [7] 0.081 | [8] 0.092 | tipifarnib 0.009 | mubritinib 0.104

SRXN1 (UniProt Q9BYN0)
Sequence of UniProt Q9BYN0 (Q9BYN0 whole entry, looked up): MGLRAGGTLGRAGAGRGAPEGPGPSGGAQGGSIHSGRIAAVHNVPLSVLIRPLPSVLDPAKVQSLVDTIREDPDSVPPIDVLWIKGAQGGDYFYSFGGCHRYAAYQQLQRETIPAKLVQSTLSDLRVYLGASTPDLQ
inactive: [1] 0.009 | crizotinib -0.295 | [2] 0.09 | [3] -0.091 | gandotinib 0.01 | tozasertib -0.086 | doramapimod 0.076 | ispinesib -0.16 | bafetinib -0.011 | [9] -0.157 | nilotinib -0.017 | [5] -0.088 | [6] 0.093 | [7] 0.134 | [8] 0.056 | tipifarnib -0.149 | mubritinib 0.127

SUN1 isoform 9 (UniProt O94901)
Sequence of UniProt O94901 (O94901 whole entry, looked up): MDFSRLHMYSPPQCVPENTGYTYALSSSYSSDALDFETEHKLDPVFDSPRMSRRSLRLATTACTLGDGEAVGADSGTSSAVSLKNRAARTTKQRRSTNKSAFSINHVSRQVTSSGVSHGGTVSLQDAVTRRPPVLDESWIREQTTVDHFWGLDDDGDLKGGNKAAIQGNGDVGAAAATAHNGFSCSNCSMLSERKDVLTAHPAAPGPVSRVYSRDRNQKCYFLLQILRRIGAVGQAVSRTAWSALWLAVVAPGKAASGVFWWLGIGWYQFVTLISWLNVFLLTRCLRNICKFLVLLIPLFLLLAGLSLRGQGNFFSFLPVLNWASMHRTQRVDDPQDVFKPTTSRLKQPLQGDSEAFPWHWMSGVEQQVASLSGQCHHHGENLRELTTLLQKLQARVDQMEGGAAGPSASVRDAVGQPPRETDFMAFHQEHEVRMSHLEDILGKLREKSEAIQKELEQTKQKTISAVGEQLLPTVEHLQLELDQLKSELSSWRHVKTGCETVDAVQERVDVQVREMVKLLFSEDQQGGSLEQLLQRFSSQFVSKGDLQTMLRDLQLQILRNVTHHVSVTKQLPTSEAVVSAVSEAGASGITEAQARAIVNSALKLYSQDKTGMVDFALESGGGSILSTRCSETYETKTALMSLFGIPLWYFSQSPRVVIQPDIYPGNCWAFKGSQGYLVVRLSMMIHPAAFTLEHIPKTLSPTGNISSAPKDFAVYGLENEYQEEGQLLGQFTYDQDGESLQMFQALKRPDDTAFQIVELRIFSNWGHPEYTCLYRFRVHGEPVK
inactive: [1] -0.03 | crizotinib -0.067 | [2] -0.005 | [3] 0.006 | duvelisib -0.059 | gandotinib -0.052 | tozasertib -0.047 | [4] -0.017 | doramapimod 0.089 | [9] -0.036 | nilotinib -0.014 | [5] -0.115 | dasatinib 0.007 | [6] -0.018 | [7] -0.141 | [8] -0.055 | tipifarnib 0.039 | mubritinib -0.021
active: ispinesib -0.324

SMDT1 (UniProt Q9H4I9)
Sequence of UniProt Q9H4I9 (Q9H4I9 whole entry, looked up): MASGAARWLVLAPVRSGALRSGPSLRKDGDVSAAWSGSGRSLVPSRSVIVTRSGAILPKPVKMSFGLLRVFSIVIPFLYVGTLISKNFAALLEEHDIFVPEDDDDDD
inactive: [1] 0.144 | crizotinib 0.042 | [2] 0.017 | [3] -0.035 | duvelisib 0.026 | gandotinib -0.23 | tozasertib -0.014 | [4] 0 | doramapimod 0.054 | bafetinib -0.138 | [9] 0.006 | dasatinib 0.005 | [7] 0.137 | mubritinib 0.068

SLC44A2 isoform 2 (UniProt Q8IWA5)
inactive: [1] 0.019 | crizotinib 0.113 | [2] 0.026 | [3] -0.123 | duvelisib 0.154 | gandotinib -0.017 | tozasertib -0.022 | [4] -0.046 | doramapimod 0.055 | ispinesib 0.069 | bafetinib 0.058 | [9] -0.053 | nilotinib 0.13 | [5] 0.008 | dasatinib 0.064 | [6] 0.068 | [7] 0.084 | [8] -0.076 | mubritinib 0.045

TERF2IP (UniProt Q9NYB0)
Sequence of UniProt Q9NYB0 (Q9NYB0 whole entry, looked up): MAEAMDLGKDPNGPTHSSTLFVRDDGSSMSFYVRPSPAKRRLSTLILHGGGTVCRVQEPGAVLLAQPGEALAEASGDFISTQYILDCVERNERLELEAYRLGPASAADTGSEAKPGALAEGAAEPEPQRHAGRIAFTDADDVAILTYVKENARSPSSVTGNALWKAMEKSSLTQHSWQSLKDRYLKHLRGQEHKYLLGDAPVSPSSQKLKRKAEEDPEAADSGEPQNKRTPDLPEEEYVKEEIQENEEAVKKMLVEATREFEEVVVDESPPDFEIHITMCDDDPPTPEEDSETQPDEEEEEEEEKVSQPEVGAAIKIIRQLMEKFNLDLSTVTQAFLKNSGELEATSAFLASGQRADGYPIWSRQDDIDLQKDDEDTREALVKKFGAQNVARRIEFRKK
inactive: [1] -0.021 | crizotinib 0.085 | [2] -0.072 | [3] -0.099 | duvelisib 0.016 | gandotinib 0.028 | tozasertib 0.108 | [4] 0.005 | doramapimod -0.019 | ispinesib 0.044 | bafetinib -0.051 | [9] -0.008 | nilotinib -0.006 | [5] -0.163 | dasatinib -0.028 | [6] -0.128 | [7] -0.078 | [8] -0.033 | tipifarnib 0.074 | mubritinib -0.014

SUOX (UniProt P51687)
Sequence of UniProt P51687 (P51687 whole entry, looked up): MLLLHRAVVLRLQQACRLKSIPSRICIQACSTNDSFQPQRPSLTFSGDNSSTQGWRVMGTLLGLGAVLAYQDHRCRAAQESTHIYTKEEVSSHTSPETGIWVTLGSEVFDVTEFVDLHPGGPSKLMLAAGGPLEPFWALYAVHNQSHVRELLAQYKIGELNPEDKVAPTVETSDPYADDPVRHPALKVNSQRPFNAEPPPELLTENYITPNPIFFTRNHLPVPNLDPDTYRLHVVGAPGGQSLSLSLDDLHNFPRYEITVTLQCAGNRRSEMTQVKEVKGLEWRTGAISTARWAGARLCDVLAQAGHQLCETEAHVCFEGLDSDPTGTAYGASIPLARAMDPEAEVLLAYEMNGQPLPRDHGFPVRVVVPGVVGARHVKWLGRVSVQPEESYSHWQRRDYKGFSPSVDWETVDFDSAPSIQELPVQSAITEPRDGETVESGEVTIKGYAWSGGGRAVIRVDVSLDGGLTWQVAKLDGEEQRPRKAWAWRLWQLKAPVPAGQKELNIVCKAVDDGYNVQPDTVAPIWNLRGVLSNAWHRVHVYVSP
inactive: [1] 0.016 | crizotinib 0.076 | [2] 0.098 | [3] 0.001 | duvelisib -0.026 | gandotinib 0.063 | tozasertib 0.003 | [4] -0.075 | doramapimod -0.338 | ispinesib -0.034 | bafetinib -0.084 | [9] -0.181 | nilotinib 0.063 | [5] 0.013 | dasatinib 0 | [6] -0.066 | [7] -0.015 | [8] 0.063 | tipifarnib 0.019 | mubritinib 0.032

TMBIM6 isoform 2 (UniProt P55061)
Sequence of UniProt P55061 (P55061 whole entry, looked up): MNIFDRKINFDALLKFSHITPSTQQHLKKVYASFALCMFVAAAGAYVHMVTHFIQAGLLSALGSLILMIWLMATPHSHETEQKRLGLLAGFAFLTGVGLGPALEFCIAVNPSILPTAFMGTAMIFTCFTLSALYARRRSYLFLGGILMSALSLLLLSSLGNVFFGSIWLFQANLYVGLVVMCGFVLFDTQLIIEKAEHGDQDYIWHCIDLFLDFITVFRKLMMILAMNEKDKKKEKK
active: crizotinib -0.451
inactive: [1] -0.066 | [2] 0.033 | [3] -0.049 | duvelisib 0.046 | tozasertib -0.066 | [4] -0.03 | doramapimod -0.053 | ispinesib -0.407 | bafetinib -0.135 | nilotinib -0.158 | [5] 0.028 | dasatinib -0.081 | [6] -0.037 | [7] 0.063 | [8] -0.073 | tipifarnib -0.269 | mubritinib 0.036

SLC35B4 (UniProt Q969S0)
Sequence of UniProt Q969S0 (Q969S0 whole entry, looked up): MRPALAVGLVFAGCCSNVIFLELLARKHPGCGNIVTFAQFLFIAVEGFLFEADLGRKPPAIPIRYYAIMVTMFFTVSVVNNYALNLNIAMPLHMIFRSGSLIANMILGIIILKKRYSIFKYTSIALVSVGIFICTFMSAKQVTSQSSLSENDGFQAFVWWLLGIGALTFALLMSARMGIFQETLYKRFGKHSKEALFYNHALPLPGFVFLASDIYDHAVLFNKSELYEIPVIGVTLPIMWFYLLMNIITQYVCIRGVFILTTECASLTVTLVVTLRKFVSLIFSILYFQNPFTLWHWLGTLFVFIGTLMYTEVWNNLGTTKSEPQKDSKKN
inactive: [1] 0.016 | crizotinib 0.256 | [2] 0.048 | tozasertib 0.063 | doramapimod 0.038 | bafetinib -0.12 | nilotinib 0.027 | [5] 0.016 | [6] 0.1 | mubritinib 0.032

TENT5C (UniProt Q5VWP2)
inactive: [1] 0.044 | crizotinib 0.043 | [3] 0.011 | duvelisib 0.111 | gandotinib 0.142 | tozasertib -0.05 | [4] 0.174 | doramapimod 0.061 | ispinesib 0.055 | bafetinib -0.055 | [9] 0.009 | nilotinib 0.002 | [5] 0.02 | dasatinib -0.122 | [6] 0.005 | [7] -0.286 | [8] 0.028 | tipifarnib -0.02 | mubritinib 0.014

STEAP3 isoform 2 (UniProt Q658P3)
Sequence of UniProt Q658P3 (Q658P3 whole entry, looked up): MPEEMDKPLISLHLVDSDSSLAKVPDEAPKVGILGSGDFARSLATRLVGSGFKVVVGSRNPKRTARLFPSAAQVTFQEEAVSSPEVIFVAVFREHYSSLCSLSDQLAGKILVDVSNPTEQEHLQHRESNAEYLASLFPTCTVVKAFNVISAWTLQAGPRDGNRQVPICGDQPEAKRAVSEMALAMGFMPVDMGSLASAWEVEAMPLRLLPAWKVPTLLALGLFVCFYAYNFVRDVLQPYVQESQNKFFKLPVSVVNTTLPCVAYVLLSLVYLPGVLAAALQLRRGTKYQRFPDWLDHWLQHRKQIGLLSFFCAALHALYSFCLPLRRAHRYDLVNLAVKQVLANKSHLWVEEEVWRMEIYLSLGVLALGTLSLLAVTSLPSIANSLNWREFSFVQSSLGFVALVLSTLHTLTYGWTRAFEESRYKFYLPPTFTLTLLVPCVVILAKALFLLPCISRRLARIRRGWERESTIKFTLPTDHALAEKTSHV
inactive: [1] 0.065 | crizotinib -0.003 | [2] 0.022 | [3] -0.013 | duvelisib 0.054 | gandotinib -0.032 | tozasertib -0.006 | [4] 0.012 | doramapimod 0.003 | ispinesib -0.159 | bafetinib -0.044 | [9] 0.058 | nilotinib -0.001 | [5] -0.061 | dasatinib -0.028 | [6] 0.03 | [7] 0.039 | [8] 0.11 | tipifarnib -0.085 | mubritinib -0.034

SLC27A1 (UniProt Q6PCB7)
Sequence of UniProt Q6PCB7 (Q6PCB7 whole entry, looked up): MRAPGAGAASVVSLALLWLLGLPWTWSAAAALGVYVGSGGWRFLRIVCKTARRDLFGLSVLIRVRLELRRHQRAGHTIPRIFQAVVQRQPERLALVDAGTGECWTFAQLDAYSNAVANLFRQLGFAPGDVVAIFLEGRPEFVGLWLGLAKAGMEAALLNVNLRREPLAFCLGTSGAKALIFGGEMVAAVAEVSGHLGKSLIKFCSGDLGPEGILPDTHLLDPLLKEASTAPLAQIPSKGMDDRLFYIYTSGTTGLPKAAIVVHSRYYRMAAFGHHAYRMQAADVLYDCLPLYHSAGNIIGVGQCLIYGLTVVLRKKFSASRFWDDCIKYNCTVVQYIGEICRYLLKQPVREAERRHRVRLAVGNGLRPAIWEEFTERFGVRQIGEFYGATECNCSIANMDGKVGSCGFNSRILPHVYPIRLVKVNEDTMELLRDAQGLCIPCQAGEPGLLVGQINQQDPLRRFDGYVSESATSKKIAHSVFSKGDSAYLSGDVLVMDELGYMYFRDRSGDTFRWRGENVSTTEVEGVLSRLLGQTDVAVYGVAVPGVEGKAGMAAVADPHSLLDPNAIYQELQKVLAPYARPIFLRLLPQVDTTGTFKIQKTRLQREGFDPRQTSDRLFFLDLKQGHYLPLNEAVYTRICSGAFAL
active: mubritinib 0.431
inactive: [1] 0.116 | crizotinib 0.123 | [2] 0.016 | [3] -0.099 | duvelisib 0.05 | tozasertib -0.084 | [4] 0.112 | doramapimod 0.062 | ispinesib 0.06 | bafetinib 0.047 | nilotinib -0.087 | [5] -0.009 | dasatinib -0.152 | [6] 0.079 | [7] -0.053 | [8] 0.046 | tipifarnib 0.094

SYNE1 (UniProt Q8NF91)
inactive: [1] 0.096 | crizotinib -0.132 | [2] -0.041 | [3] 0.104 | duvelisib 0.103 | gandotinib 0.109 | tozasertib -0.187 | [4] -0.04 | doramapimod 0.061 | ispinesib -0.159 | bafetinib -0.051 | [9] 0.008 | nilotinib 0.021 | [5] -0.281 | dasatinib -0.074 | [6] -0.074 | [7] 0.079 | [8] -0.098 | mubritinib 0.182

Source: the supplement of paper PMC10849652
